Data: ChEMBL document CHEMBL2218924, “A broad activity screen in support of a chemogenomic map for kinase signalling research and drug discovery” (Biochem J, 2013)

Experiments:
[1] = target: Calcium/calmodulin-dependent protein kinase type 1 (Homo sapiens) (UniProt Q14012); conditions: at 1 µM
[2] = target: Calcium/calmodulin-dependent protein kinase type 1 (Homo sapiens) (UniProt Q14012); conditions: at 10 µM
[3] = target: Calcium/calmodulin-dependent protein kinase type II subunit beta (Homo sapiens) (UniProt Q13554); conditions: at 1 µM
Chain of Calcium/calmodulin-dependent protein kinase type II subunit beta (Homo sapiens) (Q13554 whole entry): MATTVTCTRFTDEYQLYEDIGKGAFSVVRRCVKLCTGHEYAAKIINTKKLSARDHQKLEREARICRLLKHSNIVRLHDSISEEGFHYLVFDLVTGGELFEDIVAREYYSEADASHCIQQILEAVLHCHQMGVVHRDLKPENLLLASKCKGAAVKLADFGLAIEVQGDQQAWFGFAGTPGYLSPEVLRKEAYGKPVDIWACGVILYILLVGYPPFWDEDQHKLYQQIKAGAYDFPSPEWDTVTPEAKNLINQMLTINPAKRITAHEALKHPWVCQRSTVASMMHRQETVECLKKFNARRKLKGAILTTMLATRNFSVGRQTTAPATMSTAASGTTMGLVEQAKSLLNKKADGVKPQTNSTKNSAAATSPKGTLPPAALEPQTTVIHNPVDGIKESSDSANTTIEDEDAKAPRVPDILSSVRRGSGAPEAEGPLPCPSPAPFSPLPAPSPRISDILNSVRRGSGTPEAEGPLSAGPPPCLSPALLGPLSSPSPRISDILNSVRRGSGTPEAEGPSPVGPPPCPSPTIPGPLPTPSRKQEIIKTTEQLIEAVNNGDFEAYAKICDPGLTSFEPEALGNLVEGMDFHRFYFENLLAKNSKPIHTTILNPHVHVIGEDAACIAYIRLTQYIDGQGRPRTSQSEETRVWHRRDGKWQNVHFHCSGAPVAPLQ

[4] = target: Calcium/calmodulin-dependent protein kinase type II subunit beta (Homo sapiens) (UniProt Q13554); conditions: at 10 µM
[5] = target: Calcium/calmodulin-dependent protein kinase type II subunit gamma (Homo sapiens) (UniProt Q13555); conditions: at 1 µM
Chain of Calcium/calmodulin-dependent protein kinase type II subunit gamma (Homo sapiens) (Q13555 whole entry): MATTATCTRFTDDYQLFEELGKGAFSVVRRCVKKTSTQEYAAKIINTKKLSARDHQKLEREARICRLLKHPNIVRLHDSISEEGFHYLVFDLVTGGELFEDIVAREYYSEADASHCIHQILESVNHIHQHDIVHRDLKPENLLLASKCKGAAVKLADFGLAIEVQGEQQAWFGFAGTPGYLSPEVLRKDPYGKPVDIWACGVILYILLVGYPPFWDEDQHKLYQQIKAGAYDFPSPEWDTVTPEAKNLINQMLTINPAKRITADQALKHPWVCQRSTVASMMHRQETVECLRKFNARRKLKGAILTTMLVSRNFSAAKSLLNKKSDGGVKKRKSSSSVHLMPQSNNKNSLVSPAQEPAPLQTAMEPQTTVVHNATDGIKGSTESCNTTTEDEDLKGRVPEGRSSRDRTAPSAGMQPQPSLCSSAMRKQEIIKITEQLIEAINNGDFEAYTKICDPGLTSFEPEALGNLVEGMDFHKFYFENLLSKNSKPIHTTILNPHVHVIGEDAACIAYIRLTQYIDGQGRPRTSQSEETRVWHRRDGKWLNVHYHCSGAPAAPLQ

[6] = target: Calcium/calmodulin-dependent protein kinase type II subunit gamma (Homo sapiens) (UniProt Q13555); conditions: at 10 µM
[7] = target: Calcium/calmodulin-dependent protein kinase type II subunit delta (Homo sapiens) (UniProt Q13557); conditions: at 10 µM
Chain of Calcium/calmodulin-dependent protein kinase type II subunit delta (Homo sapiens) (Q13557 whole entry): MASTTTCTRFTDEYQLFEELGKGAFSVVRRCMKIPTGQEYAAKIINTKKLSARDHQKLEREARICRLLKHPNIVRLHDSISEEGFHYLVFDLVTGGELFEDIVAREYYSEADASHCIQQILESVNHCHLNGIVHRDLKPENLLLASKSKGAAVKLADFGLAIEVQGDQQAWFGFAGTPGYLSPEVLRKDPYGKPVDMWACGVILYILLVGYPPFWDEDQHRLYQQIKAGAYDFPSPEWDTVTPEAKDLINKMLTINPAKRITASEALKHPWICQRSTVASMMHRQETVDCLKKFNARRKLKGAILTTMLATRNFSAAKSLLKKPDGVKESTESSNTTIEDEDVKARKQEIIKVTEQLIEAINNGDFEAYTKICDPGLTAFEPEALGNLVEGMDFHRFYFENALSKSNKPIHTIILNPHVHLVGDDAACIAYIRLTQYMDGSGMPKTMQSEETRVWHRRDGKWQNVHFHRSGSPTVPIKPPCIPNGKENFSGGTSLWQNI

[8] = target: T1, Calcium/calmodulin-dependent protein kinase type IV (Homo sapiens) (UniProt Q16566); conditions: at 10 µM
T1 sequence (whole entry): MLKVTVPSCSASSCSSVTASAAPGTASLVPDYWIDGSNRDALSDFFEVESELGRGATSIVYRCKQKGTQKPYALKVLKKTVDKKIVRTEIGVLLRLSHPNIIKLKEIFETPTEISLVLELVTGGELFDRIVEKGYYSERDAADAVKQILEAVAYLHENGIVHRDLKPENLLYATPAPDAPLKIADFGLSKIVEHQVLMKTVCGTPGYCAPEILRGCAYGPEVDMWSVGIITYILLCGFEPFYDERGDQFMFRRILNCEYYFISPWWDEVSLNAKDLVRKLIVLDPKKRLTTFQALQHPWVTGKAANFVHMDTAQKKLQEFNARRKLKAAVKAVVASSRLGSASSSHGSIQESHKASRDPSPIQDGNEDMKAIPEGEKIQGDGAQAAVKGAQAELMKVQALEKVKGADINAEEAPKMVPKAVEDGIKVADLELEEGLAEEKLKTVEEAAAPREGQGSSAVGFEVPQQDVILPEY

[9] = target: Death-associated protein kinase 1 (Homo sapiens) (UniProt P53355); conditions: at 10 µM
Chain of Death-associated protein kinase 1 (Homo sapiens) (P53355 whole entry, looked up): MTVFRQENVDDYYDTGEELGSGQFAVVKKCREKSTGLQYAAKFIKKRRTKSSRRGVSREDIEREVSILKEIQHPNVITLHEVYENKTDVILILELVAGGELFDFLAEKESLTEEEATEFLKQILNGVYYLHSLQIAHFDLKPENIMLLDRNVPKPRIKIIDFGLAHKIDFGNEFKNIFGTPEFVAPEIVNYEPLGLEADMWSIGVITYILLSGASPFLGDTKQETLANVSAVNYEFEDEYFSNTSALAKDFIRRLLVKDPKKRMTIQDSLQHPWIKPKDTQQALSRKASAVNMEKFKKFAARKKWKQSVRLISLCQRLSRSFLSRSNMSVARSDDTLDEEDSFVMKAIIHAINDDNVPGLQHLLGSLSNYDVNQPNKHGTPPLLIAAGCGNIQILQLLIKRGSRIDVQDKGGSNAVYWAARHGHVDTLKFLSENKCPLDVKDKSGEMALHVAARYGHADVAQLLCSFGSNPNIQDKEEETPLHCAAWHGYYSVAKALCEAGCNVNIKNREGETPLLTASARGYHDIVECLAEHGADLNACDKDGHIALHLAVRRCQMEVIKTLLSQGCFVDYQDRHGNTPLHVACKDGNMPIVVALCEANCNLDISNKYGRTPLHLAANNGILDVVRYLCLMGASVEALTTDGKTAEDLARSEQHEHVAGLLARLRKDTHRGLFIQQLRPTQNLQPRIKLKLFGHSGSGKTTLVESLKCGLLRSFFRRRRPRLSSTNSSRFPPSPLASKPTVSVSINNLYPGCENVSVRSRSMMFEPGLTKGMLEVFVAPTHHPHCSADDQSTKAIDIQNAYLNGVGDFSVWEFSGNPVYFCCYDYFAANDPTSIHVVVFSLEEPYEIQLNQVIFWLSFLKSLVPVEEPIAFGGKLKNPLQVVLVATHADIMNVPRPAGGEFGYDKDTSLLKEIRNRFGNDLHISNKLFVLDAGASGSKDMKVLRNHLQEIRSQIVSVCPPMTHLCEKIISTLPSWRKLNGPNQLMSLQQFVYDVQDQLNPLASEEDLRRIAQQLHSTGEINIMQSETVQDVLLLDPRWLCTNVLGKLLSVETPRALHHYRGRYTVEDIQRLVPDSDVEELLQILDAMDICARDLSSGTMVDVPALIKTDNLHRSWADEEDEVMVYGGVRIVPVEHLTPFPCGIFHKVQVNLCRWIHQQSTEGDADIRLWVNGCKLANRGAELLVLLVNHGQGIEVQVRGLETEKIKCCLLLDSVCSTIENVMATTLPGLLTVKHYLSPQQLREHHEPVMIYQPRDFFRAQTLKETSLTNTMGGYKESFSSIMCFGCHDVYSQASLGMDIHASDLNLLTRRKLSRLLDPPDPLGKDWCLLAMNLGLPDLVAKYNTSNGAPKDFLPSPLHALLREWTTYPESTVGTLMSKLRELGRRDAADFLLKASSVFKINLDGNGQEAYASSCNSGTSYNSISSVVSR

[10] = target: Death-associated protein kinase 2 (Homo sapiens) (UniProt Q9UIK4); conditions: at 1 µM
Chain of Death-associated protein kinase 2 (Homo sapiens) (Q9UIK4 whole entry, looked up): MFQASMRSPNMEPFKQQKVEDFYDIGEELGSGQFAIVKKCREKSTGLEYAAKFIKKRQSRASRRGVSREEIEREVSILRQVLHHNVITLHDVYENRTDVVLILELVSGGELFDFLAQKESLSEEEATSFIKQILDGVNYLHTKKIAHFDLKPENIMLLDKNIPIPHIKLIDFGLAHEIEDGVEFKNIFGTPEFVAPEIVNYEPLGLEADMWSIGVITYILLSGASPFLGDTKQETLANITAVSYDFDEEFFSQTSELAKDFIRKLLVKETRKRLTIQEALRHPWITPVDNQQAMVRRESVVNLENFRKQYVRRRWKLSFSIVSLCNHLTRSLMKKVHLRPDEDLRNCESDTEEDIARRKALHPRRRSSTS

[11] = target: T2, Serine/threonine-protein kinase DCLK2 (Homo sapiens) (UniProt Q8N568); conditions: at 1 µM
T2 sequence (whole entry): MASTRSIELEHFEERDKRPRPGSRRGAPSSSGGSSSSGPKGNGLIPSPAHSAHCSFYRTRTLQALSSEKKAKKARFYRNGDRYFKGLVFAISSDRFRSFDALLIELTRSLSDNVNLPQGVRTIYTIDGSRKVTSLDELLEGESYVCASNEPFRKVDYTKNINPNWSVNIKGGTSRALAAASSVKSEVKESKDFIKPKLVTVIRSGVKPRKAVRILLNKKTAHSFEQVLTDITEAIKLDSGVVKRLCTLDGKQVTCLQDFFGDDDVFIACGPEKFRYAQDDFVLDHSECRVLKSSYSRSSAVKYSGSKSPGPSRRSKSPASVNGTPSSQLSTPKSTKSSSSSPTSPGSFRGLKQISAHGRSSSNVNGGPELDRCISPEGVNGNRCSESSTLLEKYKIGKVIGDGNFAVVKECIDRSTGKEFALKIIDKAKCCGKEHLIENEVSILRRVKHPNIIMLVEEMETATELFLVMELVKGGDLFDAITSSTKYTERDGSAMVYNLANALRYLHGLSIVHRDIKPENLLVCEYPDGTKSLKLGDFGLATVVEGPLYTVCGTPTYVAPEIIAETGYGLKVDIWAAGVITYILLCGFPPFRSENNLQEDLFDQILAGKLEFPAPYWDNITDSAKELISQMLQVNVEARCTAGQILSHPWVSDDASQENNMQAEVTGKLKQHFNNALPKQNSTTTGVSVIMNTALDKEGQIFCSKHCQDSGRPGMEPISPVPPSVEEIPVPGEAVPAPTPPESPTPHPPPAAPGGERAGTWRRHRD

[12] = target: T2, Serine/threonine-protein kinase DCLK2 (Homo sapiens); conditions: at 10 µM
[13] = target: T3, Discoidin domain-containing receptor 2 (Homo sapiens) (UniProt Q16832); conditions: at 10 µM
T3 sequence (whole entry): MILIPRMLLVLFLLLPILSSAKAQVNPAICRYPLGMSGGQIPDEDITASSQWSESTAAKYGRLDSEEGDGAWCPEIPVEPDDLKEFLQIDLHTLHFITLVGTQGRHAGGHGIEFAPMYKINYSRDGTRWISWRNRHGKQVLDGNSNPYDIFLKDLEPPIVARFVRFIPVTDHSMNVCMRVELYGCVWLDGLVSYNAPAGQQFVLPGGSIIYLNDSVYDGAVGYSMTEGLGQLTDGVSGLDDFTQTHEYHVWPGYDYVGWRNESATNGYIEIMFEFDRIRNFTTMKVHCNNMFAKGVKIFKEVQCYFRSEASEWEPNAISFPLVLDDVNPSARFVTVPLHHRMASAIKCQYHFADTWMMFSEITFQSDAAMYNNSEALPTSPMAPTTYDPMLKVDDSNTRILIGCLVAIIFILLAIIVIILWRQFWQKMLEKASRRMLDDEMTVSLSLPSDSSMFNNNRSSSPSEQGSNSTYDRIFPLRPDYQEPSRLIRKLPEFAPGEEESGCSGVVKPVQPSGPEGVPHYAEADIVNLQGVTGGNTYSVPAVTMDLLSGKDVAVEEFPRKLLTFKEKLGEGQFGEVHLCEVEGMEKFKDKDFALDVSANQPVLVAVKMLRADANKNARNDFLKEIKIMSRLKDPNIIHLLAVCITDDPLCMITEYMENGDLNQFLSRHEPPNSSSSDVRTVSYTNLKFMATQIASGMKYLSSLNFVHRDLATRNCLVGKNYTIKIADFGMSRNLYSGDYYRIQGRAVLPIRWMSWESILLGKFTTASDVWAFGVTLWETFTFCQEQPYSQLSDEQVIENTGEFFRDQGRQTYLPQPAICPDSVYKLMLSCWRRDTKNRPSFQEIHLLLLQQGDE

[14] = target: T4, Myotonin-protein kinase (Homo sapiens) (UniProt Q09013); conditions: at 1 µM
T4 sequence (whole entry): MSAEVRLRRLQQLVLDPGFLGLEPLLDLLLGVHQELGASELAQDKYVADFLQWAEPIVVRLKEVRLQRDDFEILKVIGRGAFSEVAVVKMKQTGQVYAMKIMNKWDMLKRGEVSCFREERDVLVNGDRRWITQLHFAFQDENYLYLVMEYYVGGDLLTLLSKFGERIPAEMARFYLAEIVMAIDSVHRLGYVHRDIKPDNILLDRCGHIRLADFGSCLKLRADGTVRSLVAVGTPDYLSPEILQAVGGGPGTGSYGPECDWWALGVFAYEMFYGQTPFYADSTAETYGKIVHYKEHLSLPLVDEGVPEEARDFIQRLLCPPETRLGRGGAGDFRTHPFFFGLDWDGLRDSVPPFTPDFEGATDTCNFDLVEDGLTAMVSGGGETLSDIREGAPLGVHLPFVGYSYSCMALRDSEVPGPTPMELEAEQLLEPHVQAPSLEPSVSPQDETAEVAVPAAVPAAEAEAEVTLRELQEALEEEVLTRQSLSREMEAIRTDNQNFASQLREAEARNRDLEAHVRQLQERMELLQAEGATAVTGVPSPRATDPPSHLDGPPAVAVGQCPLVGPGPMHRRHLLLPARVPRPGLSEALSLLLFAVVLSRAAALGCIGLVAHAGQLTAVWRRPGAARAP

[15] = target: T4, Myotonin-protein kinase (Homo sapiens); conditions: at 10 µM
[16] = target: T5, Serine/threonine-protein kinase 17A (Homo sapiens) (UniProt Q9UEE5); conditions: at 1 µM
T5 sequence (whole entry): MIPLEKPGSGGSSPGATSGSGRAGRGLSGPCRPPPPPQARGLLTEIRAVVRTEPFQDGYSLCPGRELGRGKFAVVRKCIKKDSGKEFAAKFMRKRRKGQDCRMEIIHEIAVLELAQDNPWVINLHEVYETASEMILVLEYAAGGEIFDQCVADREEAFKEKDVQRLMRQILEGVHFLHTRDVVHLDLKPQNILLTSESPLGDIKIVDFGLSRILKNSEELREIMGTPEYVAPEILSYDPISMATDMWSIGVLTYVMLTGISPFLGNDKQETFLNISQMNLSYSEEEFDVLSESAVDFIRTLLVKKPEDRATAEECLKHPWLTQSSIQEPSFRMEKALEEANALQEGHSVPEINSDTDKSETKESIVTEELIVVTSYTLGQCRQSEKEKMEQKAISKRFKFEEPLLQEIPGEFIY

[17] = target: Calcium/calmodulin-dependent protein kinase type II subunit delta (Homo sapiens) (UniProt Q13557); conditions: at 1 µM
[18] = target: T1, Calcium/calmodulin-dependent protein kinase type IV (Homo sapiens); conditions: at 1 µM
[19] = target: T3, Discoidin domain-containing receptor 2 (Homo sapiens); conditions: at 1 µM
[20] = target: Death-associated protein kinase 2 (Homo sapiens) (UniProt Q9UIK4); conditions: at 10 µM

Chain of Calcium/calmodulin-dependent protein kinase type 1 (Homo sapiens) (Q14012 whole entry, looked up): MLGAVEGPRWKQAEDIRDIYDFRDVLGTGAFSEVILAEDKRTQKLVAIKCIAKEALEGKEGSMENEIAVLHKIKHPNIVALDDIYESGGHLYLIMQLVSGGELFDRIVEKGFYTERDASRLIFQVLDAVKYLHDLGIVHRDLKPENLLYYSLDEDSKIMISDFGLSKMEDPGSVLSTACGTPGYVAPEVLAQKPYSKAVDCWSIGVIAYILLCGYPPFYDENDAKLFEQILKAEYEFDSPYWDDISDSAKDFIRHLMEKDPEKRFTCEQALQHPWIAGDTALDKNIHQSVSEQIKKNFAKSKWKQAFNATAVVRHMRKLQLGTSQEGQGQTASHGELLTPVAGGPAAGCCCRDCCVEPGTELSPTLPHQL

Row | Structure (SMILES) | residual activity [1] | residual activity [2] | residual activity [3] | residual activity [4] | residual activity [5] | residual activity [6] | residual activity [7] | residual activity [8] | residual activity [9] | residual activity [10] | residual activity [11] | residual activity [12] | residual activity [13] | residual activity [14] | residual activity [15] | residual activity [16] | residual activity [17] | residual activity [18] | residual activity [19] | residual activity [20]
1 | c1ccc2c(-c3ccncc3)c[nH]c2c1 | 106% | 84% | 47% | 10% | 79% | 26% | 30% | 90% | 91% | 100% | 75% | 98% | 97% | 147% | 132% | 102% | – | – | – | –
2 | O=C1Nc2ccc(Br)cc2/C1=C\c1cc2c([nH]1)CCCC2 | 105% | – | 72% | 69% | 20% | 16% | 20% | – | – | – | – | – | – | 115% | 130% | 48% | 18% | 135% | 110% | –
3 | O=c1c2ccccc2[nH]c(=S)n1CCN1CCC(=C(c2ccc(F)cc2)c2ccc(F)cc2)CC1 | 110% | 113% | 102% | 79% | 115% | 100% | 91% | 95% | 62% | 109% | 91% | 79% | 87% | 105% | 108% | 71% | 105% | 108% | 104% | 104%
4 | O=C1NC(=O)c2cc(Nc3ccc(F)cc3)c(Nc3ccc(F)cc3)cc21 | 109% | 71% | 85% | 50% | 111% | 102% | 88% | 66% | 76% | 77% | 76% | 89% | 51% | 125% | 129% | 105% | 110% | 119% | 92% | 84%
5 | Nc1nc(Nc2ccc(S(N)(=O)=O)cc2)nn1C(=S)Nc1c(F)cccc1F | 66% | 17% | 5% | -1% | 2% | 0% | 0% | – | – | 84% | 13% | 2% | 28% | 122% | 31% | 1% | 0% | – | 74% | 43%
6 | Cc1ccc(S(=O)(=O)/C=C/C#N)cc1 | 95% | 77% | 101% | 88% | 103% | 94% | 107% | 86% | 87% | 104% | 125% | 99% | 100% | 125% | 100% | 105% | 104% | 108% | 98% | 105%
7 | Cc1nc(-c2ccccc2)c(-c2ccncc2)o1 | 104% | 89% | 97% | 86% | 97% | 83% | 81% | 112% | 95% | 99% | 124% | 113% | 36% | 104% | 102% | 120% | 104% | 108% | 50% | –
8 | COc1cccc(-c2cc(=O)c3ccccc3o2)c1N | 97% | 82% | 92% | 87% | 98% | 98% | 99% | 108% | 90% | 99% | 107% | 120% | – | 122% | 96% | 101% | 101% | 108% | 91% | 99%
9 | CN(C)CCCn1cc(C2=C(c3c[nH]c4ccccc34)C(=O)NC2=O)c2ccccc21 | 89% | 49% | 63% | 18% | 28% | 6% | 5% | 45% | 75% | 72% | – | 88% | 82% | 31% | 25% | 108% | 16% | 88% | 113% | 33%
10 | Cc1cc(Nc2nc(-c3ccccc3)nc3ccccc23)n[nH]1 | 61% | 13% | – | 42% | 60% | 16% | 20% | 15% | 17% | 56% | 99% | 69% | 41% | 111% | 79% | 42% | 63% | 47% | 71% | 11%
11 | COc1ccc(CNc2nc(N(CCO)CCO)nc3c2ncn3C(C)C)cc1 | 85% | 55% | 89% | 55% | 99% | 63% | 54% | 78% | 88% | 102% | 94% | 80% | 96% | 104% | 73% | 106% | 92% | 113% | 91% | 104%
